Screening data (PubChem)
The list is not random: actives were taken first. Their share in the collection is about 7.3%.
Vaccinia Venus: vaccinia inhibition (Venus reporter); Vaccinia virus Venus reporter expression, fluorescence; Potency, µM (top dose mostly 36.5 µM), for the others: at the top dose activity change, negative = inhibition, most hits filed as inhibitors; 0.46% of 330,000 active; calls by dose curve; tested in A549 cells; also: potency is read from the fitted curve at half-maximal effect; nearly all actives have a fitted effect of over 30% in size
HCV inhibitor: blocks hepatitis C virus; AID 651820; 3.4% of 340,000 active; Huh7.5.1 HCVcc-Cre infection, luciferase reporter, 44 h; Potency, µM (titrated, usually from 41.8 µM), for the others: top-dose activity change, negative = inhibition, most hits filed as inhibitors; active = well fitted inhibition curve with a large enough effect; inconclusive = small, poorly fitted or top-dose-only effect, or another doubt; inactive = no such curve, though single readings can be large or run the other way; also: potency is read from the fitted curve at half-maximal effect
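Infectious HCVcc-Cre (~0.5 moi) was added to cells just after compound, with cells seeded 4 h earlier at 1,000 per well. Luciferase activity after 44 h culture reported infection; substrate was incubated 15 min at room temperature before reading.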
HCMV antiviral: inhibitors of human cytomegalovirus; HFF cells, HCMV-luciferase reporter, 72 h; stronger effect = lower value; activity change, negative = inhibition, % at 57.5 µM; 4.5% of 410,000 active; in the data active = activity change below about -60%; inconclusive = no clear call, values can overlap the other calls; inactive = above about -39%
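Compounds were evaluated in HFFs infected with an HCMV luciferase reporter virus (MOI 1 PFU/cell). Luciferase in lysates collected 72 h post infection served as the replication measure.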
FMDV antiviral: foot and mouth disease virus antiviral activity; FMDV antiviral cell-based qHTS; AID 1159524; 1.2% of 410,000 active; Potency, µM (series often up to 57.9 µM), for inactives: top-dose activity change, negative = inhibition, usual class: inhibitors; calls by dose curve; tested in HEK293T cells; also: read-out not given here; potency is read from the fitted curve at half-maximal effect; nearly all actives have a fitted effect of over 45% in size
VACV mCherry inh: inhibitors of vaccinia virus infection (mCherry reporter signal); Vaccinia virus mCherry reporter infection, fluorescence; Potency, µM (highest dose often 36.5 µM), for the others: top-dose activity change, negative = inhibition, hits mostly inhibitors; AID 720579; 0.63% of 310,000 active; calls by dose curve; tested in A549 cells; also: potency is read from the fitted curve at half-maximal effect; nearly all actives have a fitted effect of over 35% in size
An asterisk follows results filed as active; i = inactive; u = inconclusive; x = not tested or not shown; ! = repeats disagree; [ ] = remark or other dose. % is scaled to controls: 0 for no effect and ±100 for the full control effect.

SMILES	Vaccinia Venus	HCV inhibitor	HCMV antiviral	FMDV antiviral	VACV mCherry inh
COc1cccc2c(Cl)c(CC=C(Cl)Cl)c(C)nc12	-18%	u	-28	u	-20%
CCOc1ccc(CCNC(=O)C2CCN(c3ncnc4c3nc3n4CCCCC3)CC2)cc1	-10%	x	u	-3%	-8%
c1ccc(Nc2nc3ccccc3[nH]2)nc1	-5%	-2%	-68*	-2%	-16%
CN1CN(c2ccccc2)C2(CCN(CCCSc3ccccc3NC(=O)/C=C/c3ccccc3)CC2)C1=O	33%	35µM*	-66*	0%	u
O=C(CNC(=O)OCc1ccccc1)Nc1ccc(Br)cc1C(=O)c1ccccc1Cl	-25%	8.9µM*	-13	0%	-6%
Cc1ccc(C(C)C)c(OCC(=O)NC(=S)Nc2ccccc2N2CCOCC2)c1	0%	x	126	-19%	-14%
COc1ccccc1CNC(=S)Nc1ccc(F)cc1	-18%	-25%	-25	41%	i
C#CCN(C[C@@H]1[C@@H](OC(=O)NCc2ccc(OC)c(OC)c2)[C@@H](OC(=O)NCc2ccc(OC)c(OC)c2)Cn2c(=O)ccc(=O)n21)S(=O)(=O)c1ccc(C)cc1	u	x	-107*	u	u
COc1ccc(-n2c(CN3CCN(c4ccc(F)cc4)CC3)nc3ccc([N+](=O)[O-])cc3c2=O)c(OC)c1	0%	-30%	-92*	-8%	-2%
CN1CCCC(C)(C(=O)Nc2ccc3scnc3c2)C1 (centres undefined)	1%	x	-2	-10%	-4%
COc1ccc(C2Nc3ccccc3C(=O)N2Cc2ccco2)cc1 (centres undefined)	-9%	x	x	x	i
Cc1ccc(-n2nc3c(=O)n(CCCC(=O)NCc4cccc(Cl)c4)nc(C)c3c2C)cc1	x	22µM*	28	u	x
Cc1nn(-c2ccccc2)c(Cl)c1/C=N/NC(=O)c1[nH]ncc1Br	x	-21%	9	0%	x
O=C(NCc1ccc2c(c1)OCO2)c1ccccc1Cl	12%	0%	34	14%	-1%
COc1ccccc1CNc1nc(NCc2ccccc2)nc2ccsc12	u	x	u	u	-18%
CC1=C(C(=O)N2CCOCC2)CC(CC(=O)NCC2CCCCC2)C(=O)N1Cc1ccc(C(C)(C)C)cc1 (centres undefined)	-15%	x	10	14%	i
COc1ccc(NC(=O)C(Cl)=C(Cl)Cl)cn1	-3%	10µM*	0	-7%	-15%
COc1ccc(-c2nc3ccc(C(=O)NCc4ccccc4)cc3nc2-c2ccc(OC)cc2)cc1	-21%	x	-5	22%	-29%
CCc1noc(C)c1C(=O)N1CCN(S(=O)(=O)c2ccc(Cl)s2)CC1	2%	26%	-29	-4%	-4%
Cc1cccc(NC(=O)c2ccccc2C(=O)O)c1	x	1%	0	31%	x
CCCS(=O)(=O)N1CCN(S(=O)(=O)c2ccccc2[N+](=O)[O-])CC1	-7%	-3%	-35	-12%	i
COCCNc1nc(NCc2cccc(OC)c2OC)c2sccc2n1	-10%	x	-31	u	i
CN(C)Cc1c(C(=O)N/N=C/c2cccc(OCc3c(F)cccc3Cl)c2)nnn1-c1nonc1N	x	u	-86*	u	x
COc1ccccc1CNC(=O)CSc1nc2ccccc2c(=O)n1CCCN1CCOCC1	-25%	-16%	-34	-17%	-18%
CC(NS(=O)(=O)c1ccc2[nH]c(=O)[nH]c2c1)c1ccc(F)cc1 (centres undefined)	0%	x	21	-20%	i
SMILES	Vaccinia Venus	HCV inhibitor	HCMV antiviral	FMDV antiviral	VACV mCherry inh
CCOc1ccc(-c2c(C(=O)N/N=C/c3cccc(Br)c3)nnn2-c2nonc2N)cc1	x	34%	-63*	-21%	x
O=c1c2ccccc2nc(SCc2ccc(F)cc2Cl)n1CCCN1CCOCC1	x	10µM*	-39	-13%	x
COC(=O)C1=C(C)N(Cc2cccc(C(F)(F)F)c2)C(=NCc2ccc(C(F)(F)F)cc2)NC1c1ccc(C(F)(F)F)cc1 (centres undefined)	x	x	-101*	x	x
COc1ccc(Cn2cc(C(=O)c3ccc(Cl)cc3)c(=O)c3cc4c(cc32)OCO4)cc1	u	x	-98*	29%	u
CCOC(=O)c1c(CSc2ccccc2)n(C)c2cc(Br)c(OC)c(O)c12	x	u	-12	u	x
C/C(CC(=O)Nc1ccc(Cl)c(C(F)(F)F)c1)=N\NC(=O)c1ccccc1O	u	-2%	-80*	u	10µM*
COc1ccc2[nH]c3c(c2c1)CCN1C(=O)N([C@@H](C)C(=O)NCc2c(F)cccc2Cl)C(=O)[C@]31C	-6%	u	3	u	-2%
CC(=O)c1cccc(NC(=O)C2=CN3CCS(=O)(=O)N=C3C=C2)c1	x	11%	-34	-1%	x
O=C(NCCc1nnc2ccc(N3CCCC3)nn12)c1ccccc1	-9%	19%	39	13%	-22%
Cc1cccc(Cn2c(NCC(C)O)nc3c2c(=O)n(C)c(=O)n3C)c1 (centres undefined)	-41%	4.5µM*	u	u	x
CN(C)c1ccc(C=O)cc1Cl	-9%	x	x	x	-9%
CC(C)CCn1c(=O)c2cccnc2n(CC(=O)Nc2ccccc2)c1=O	-5%	x	23	0%	-8%
Fc1ccc(CCNC(=S)Nc2ccc(F)c(Cl)c2)cc1	u	u	-66*	-29%	u
CN(/N=C/c1ccc(Cl)cc1Cl)c1ncc(Cl)cc1C(F)(F)F	x	5%	12	-1%	x
Cn1c(=O)c2c(nc(NCCNC(=O)c3ccco3)n2Cc2ccc(Cl)cc2Cl)n(C)c1=O	-14%	-11%	-74*	14%	i
CN1CCN(c2ccccc2NC(=O)c2ccc(OCc3ccccc3)cc2)CC1	-24%	11µM*	13	-2%	x
CC(=O)O[C@@]12CO[C@@H]1C[C@@H](O)[C@@]1(C)C(=O)[C@H](O)C3=C(C)[C@@H](OC(=O)[C@H](O)[C@@H](NC(=O)c4ccccc4)c4ccccc4)C[C@@](O)([C@@H](OC(=O)c4ccccc4)C12)C3(C)C (some centres undefined)	-21%	0.32µM*	u	-23%	u
COc1ccc(C)cc1NC(=O)c1cc(S(=O)(=O)N2CCc3ccccc3C2)ccc1F	-9%	x	-36	-22%	-8%
COc1cccc(CNC(=O)c2ccccc2SCC(=O)N2CCCC2)c1	-6%	u	8	-4%	-15%
Nc1ccccc1N1C(=O)c2ccccc2C1=O	x	x	12	x	x
COC(=O)c1ccccc1NC(=O)/C=C/c1cc(OC)c(OC)c(OC)c1	1%	5µM*	43	u	x
CCn1ccnc1CN1CCCC(C(=O)c2ccc3cc(OC)ccc3c2)C1 (centres undefined)	-12%	10µM*	-9	u	-24%
Cc1c(CCOC(=O)c2ccc(Cl)cc2Cl)sc[n+]1CC(=O)c1ccc(Br)cc1	x	14µM*	0	-27%	x
COc1ccc(F)cc1-c1cc(NC(C)=O)c2ncc(-c3cccc(C(F)(F)F)c3)n2c1	-6%	x	-22	-3%	-11%
C=Cc1ccc(Cn2c(=O)n(C)c(=O)c3sccc32)cc1	-3%	u	78	u	-10%
CCOC(=O)c1oc2ccc(Br)cc2c1NC(=O)CN1CCN(C)CC1	-6%	10µM*	24	-20%	x
Cc1ccsc1C(=O)C1CCCN(Cc2cnc(N3CCOCC3)s2)C1 (centres undefined)	-13%	u	-33	25µM*	-22%
COc1cccc(/C=N/Nc2ncccc2[N+](=O)[O-])c1OC	-24%	-10%	66	7.1µM*	-26%
